From PubChem BioAssay (NCI)
The panel holds about 83,000 compounds, 20% with a hit somewhere; the sample as a whole holds those more often.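 The test compound was applied at a single concentration to cells in 96-well plates for 48 hours, and percent growth was recorded.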 Calls of active or inactive are those of the source. The calls were made as follows: active = growth percent below 10; inactive = the rest.

Tests used:
Assay in all cases: NCI-60 one-dose screen, 48 h (100 = growth as untreated, 0 = no growth, -100 = all killed)
Conditions in all cases: 10 µM unless noted
T-47D breast = tested on: T-47D breast
BT-549 breast = tested on: BT-549 breast
MDA-MB-435 melanoma = tested on: MDA-MB-435 melanoma
SW-620 colon = tested on: SW-620 colon
MCF7 breast = tested on: MCF7 breast
HCT-116 colon = tested on: HCT-116 colon
HCC-2998 colon = tested on: HCC-2998 colon
KM12 colon = tested on: KM12 colon

Measured: growth

Cc1cccc(Cc2cnc(NC(=O)CCc3ccc(C)o3)s2)c1
active: BT-549 breast 5.79% | MDA-MB-435 melanoma -23.1%
inactive: T-47D breast 76.9% | SW-620 colon 30% | MCF7 breast 12.4% | HCT-116 colon 11.5% | HCC-2998 colon 23.7% | KM12 colon 12.6%

O=C(Nc1cccc([N+](=O)[O-])c1)c1ccc2ccccc2c1O
inactive: T-47D breast 35.8% | BT-549 breast 80% | MDA-MB-435 melanoma 49.7% | SW-620 colon 74% | MCF7 breast 77% | HCT-116 colon 59.4% | HCC-2998 colon 67% | KM12 colon 79.1%

CCCC(=O)Oc1ccc(/C(=C(\C)c2ccc(Cl)cc2)c2ccc(OCCN(CC)CC)cc2)cc1
inactive: BT-549 breast 22.7%
active: T-47D breast -33.1% | MDA-MB-435 melanoma -85.9% | SW-620 colon -80.2% | MCF7 breast -78.4% | HCT-116 colon -86.7% | HCC-2998 colon -65.4% | KM12 colon -44.4%

CC(C)CNCC(O)COc1ccc(C(C)(C)c2ccc(OCC(O)CNCC(C)C)cc2)cc1 (stereo unspecified)
active: T-47D breast -31.3% | MDA-MB-435 melanoma 7.56% | SW-620 colon 1.07% | HCT-116 colon 0.347% | HCC-2998 colon -24.5%
inactive: BT-549 breast 69.4% | MCF7 breast 10.3% | KM12 colon 37.1%

O=C(CSc1nnc(-c2ccccc2)o1)Nc1ccc(C(=O)/C=C/c2ccccc2)cc1
active: MCF7 breast 7.77% | HCT-116 colon -2.15%
inactive: T-47D breast 79.4% | BT-549 breast 74.5% | MDA-MB-435 melanoma 55.5% | SW-620 colon 39.4% | HCC-2998 colon 46.5% | KM12 colon 30.2%

CCC1CN2C(=N1)c1ccccc1-c1cc(Cl)ccc12 (stereo unspecified)
active: MCF7 breast 4.59% | HCT-116 colon 1.68%
inactive: T-47D breast 21.9% | BT-549 breast 42.5% | MDA-MB-435 melanoma 25.4% | SW-620 colon 18.6% | HCC-2998 colon 28.5% | KM12 colon 16.7%

NCC(=O)NS(=O)(=O)OC[C@H]1O[C@@H](n2cnc3c(N)ncnc32)[C@H](O)[C@@H]1O
inactive: BT-549 breast 21.1% | HCC-2998 colon 41.4%
active: T-47D breast 7.66% | MDA-MB-435 melanoma -49.8% | SW-620 colon 3.71% | MCF7 breast 8.27% | HCT-116 colon 6.57% | KM12 colon 0.735%

FC(F)(F)c1cn(CCN2CCOCC2)c2ncnc(Cl)c12
inactive: T-47D breast 95.1% | BT-549 breast 93.6% | MDA-MB-435 melanoma 56.5% | SW-620 colon 53.7% | MCF7 breast 97.5% | HCT-116 colon 15.4% | HCC-2998 colon 75.2% | KM12 colon 101%

CCCCCCCCN(CCCCCCCC)CC(O)c1cc(-c2ccccc2)nc2ccc(OC)cc12 (stereo unspecified)
active: HCT-116 colon 8.32%
inactive: T-47D breast 77% | BT-549 breast 78.8% | MDA-MB-435 melanoma 60.1% | SW-620 colon 23.6% | MCF7 breast 67% | HCC-2998 colon 101% | KM12 colon 82.9%

CN(C)C(=O)Nc1nc2cc(Cl)c(Cl)cc2[nH]1
active: MDA-MB-435 melanoma -24.5% | HCT-116 colon 1.15% | KM12 colon 1.99%
inactive: T-47D breast 52.5% | BT-549 breast 39.5% | SW-620 colon 29.8% | MCF7 breast 15.4% | HCC-2998 colon 14.2%

O=C1COc2ccccc2C(=O)N1CCCCNc1ccccc1
inactive: T-47D breast 73.3% | BT-549 breast 46% | MDA-MB-435 melanoma 98.1% | SW-620 colon 92.3% | MCF7 breast 82.8% | HCT-116 colon 77.4% | HCC-2998 colon 94.5% | KM12 colon 79.9%

O=C1OC(c2ccc(-c3ccccc3)cc2)=C/C1=C/C=C/c1ccccc1
inactive: T-47D breast 101% | BT-549 breast 111% | MDA-MB-435 melanoma 106% | SW-620 colon 97% | MCF7 breast 87.9% | HCT-116 colon 88% | HCC-2998 colon 106% | KM12 colon 103%

Cc1ccc2oc(=O)cc(C3C(C#N)=C(N)Oc4c3ccc3ccccc43)c2c1 (stereo unspecified)
active: MDA-MB-435 melanoma 6.57%
inactive: T-47D breast 69% | BT-549 breast 70.2% | SW-620 colon 55% | MCF7 breast 42.1% | HCT-116 colon 69.2% | HCC-2998 colon 91.4% | KM12 colon 55.1%

COc1cc(C(=O)N2CCN(C(=O)c3cc(OC)c(OCc4ccccc4)cc3N)CC2)c(N)cc1OCc1ccccc1
inactive: T-47D breast 114% | BT-549 breast 101% | MDA-MB-435 melanoma 127% | SW-620 colon 119% | MCF7 breast 89.5% | HCT-116 colon 104% | HCC-2998 colon 102% | KM12 colon 109%

O=c1c(-c2ccc3c(c2)OCO3)coc2c(CO)c(O)ccc12
active: BT-549 breast -43% | HCT-116 colon -8.96% | HCC-2998 colon 4.46%
inactive: T-47D breast 19.2% | MDA-MB-435 melanoma 49.9% | SW-620 colon 38.1% | MCF7 breast 20.6% | KM12 colon 26.8%

CN(C)CCCOc1c(Br)cc(/C=C/C(=O)N(C)CCc2cc(Br)c(OCCCN(C)C)c(Br)c2)cc1Br
inactive: T-47D breast 92.8% | BT-549 breast 76.5% | MDA-MB-435 melanoma 19.8% | SW-620 colon 32% | MCF7 breast 32.5% | HCT-116 colon 12.1% | HCC-2998 colon 73% | KM12 colon 47.7%

O=C(NNC(=O)c1ccc([N+](=O)[O-])cc1)c1ccc([N+](=O)[O-])cc1
inactive: T-47D breast 92% | BT-549 breast 89.8% | MDA-MB-435 melanoma 101% | SW-620 colon 106% | MCF7 breast 90.4% | HCT-116 colon 84.6% | HCC-2998 colon 104% | KM12 colon 105%

O=C(Nc1ccc(-n2ccc3c(NC(=O)c4ccccc4)ncnc32)cc1)Nc1ccc(Cl)c(Cl)c1
inactive: T-47D breast 33.5% | BT-549 breast 33.3% | HCC-2998 colon 32.7%
active: MDA-MB-435 melanoma 5.82% | SW-620 colon -2.62% | MCF7 breast 0.297% | HCT-116 colon -82.8% | KM12 colon -8.64%

Nn1c(SCC(=O)Nc2cc(Cl)c(Cl)cc2Cl)nnc1-c1cc(F)c(Cl)cc1Cl
inactive: T-47D breast 97.5% | BT-549 breast 87.4% | MDA-MB-435 melanoma 91.2% | SW-620 colon 106% | MCF7 breast 78.8% | HCT-116 colon 91.2% | HCC-2998 colon 139% | KM12 colon 110%

COc1cc(Cn2cc3c(c2)-c2onc(CO)c2CC3)cc(OC)c1OC
inactive: T-47D breast 93.2% | BT-549 breast 98.6% | MDA-MB-435 melanoma 72% | SW-620 colon 87% | MCF7 breast 86.8% | HCT-116 colon 84% | HCC-2998 colon 101% | KM12 colon 90.9%

CCOC(=O)c1[nH]c(-c2ccc(Cl)cc2)cc1-c1cccnc1
inactive: BT-549 breast 29.4% | SW-620 colon 25.4% | MCF7 breast 22.2% | HCC-2998 colon 29.9% | KM12 colon 19.8%
active: T-47D breast 5.56% | MDA-MB-435 melanoma -38% | HCT-116 colon 9.8%

CCn1cc(C(=O)O)c(=O)c2cc(F)c(N3CCN(CC(=O)Nc4ccc(C(C)=O)cc4)CC3)cc21
inactive: T-47D breast 92% | BT-549 breast 109% | MDA-MB-435 melanoma 102% | SW-620 colon 103% | MCF7 breast 99.1% | HCT-116 colon 104% | HCC-2998 colon 96.2% | KM12 colon 97.4%

CC(=O)c1cc2c(c(O)c1C)C(=O)C(=O)c1c(O)cccc1-2
active: T-47D breast -28.5% | BT-549 breast -94.4% | MDA-MB-435 melanoma -84.3% | SW-620 colon -69% | MCF7 breast -55.6% | HCT-116 colon -85.9% | HCC-2998 colon -84.2% | KM12 colon -50.5%

S=c1[nH]nc(Cn2c3ccccc3c3ccncc32)o1
inactive: T-47D breast 96% | BT-549 breast 105% | MDA-MB-435 melanoma 102% | SW-620 colon 104% | MCF7 breast 109% | HCT-116 colon 102% | HCC-2998 colon 106% | KM12 colon 102%

CC1(C)N=C(N)N=C(N)N1c1cccc(CCCCc2ccccc2)c1
active: BT-549 breast -35.1% | MDA-MB-435 melanoma -0.215% | MCF7 breast 3.82% | HCT-116 colon 2.07% | HCC-2998 colon -9.45% | KM12 colon -42.8%
inactive: T-47D breast 18.1% | SW-620 colon 25.3%

COc1ccc(C2=NN(C(=O)COc3ccc(Cl)cc3)C(O)(c3cc(F)c(Cl)cc3Cl)C2)cc1OC (stereo unspecified)
inactive: HCC-2998 colon 78.4% | KM12 colon 60.4%
active: T-47D breast -51.1% | BT-549 breast -76% | MDA-MB-435 melanoma 8.66% | SW-620 colon -84.8% | MCF7 breast 7.79% | HCT-116 colon -69.1%

COc1cc(NC(=O)C#Cc2ccccc2)c(OC)cc1Cl
inactive: T-47D breast 71.1% | BT-549 breast 51.3% | MDA-MB-435 melanoma 59.3% | SW-620 colon 23.9% | MCF7 breast 22.6% | HCT-116 colon 21.9% | HCC-2998 colon 90.9% | KM12 colon 49.7%

CC(C)Cn1cnc2c3ccccc3nc(NCn3nc(-c4cc(Cl)cc(Cl)c4Cl)oc3=S)c21
inactive: T-47D breast 94.4% | BT-549 breast 97.5% | MDA-MB-435 melanoma 91.4% | SW-620 colon 117% | MCF7 breast 96.2% | HCT-116 colon 79.3% | HCC-2998 colon 97.4% | KM12 colon 99.7%

CCc1c(C)c2cc3nc(NCc4ccccc4)oc3c(C)c2oc1=O
inactive: T-47D breast 47.2% | BT-549 breast 32.6% | MDA-MB-435 melanoma 47.7% | SW-620 colon 95.8% | MCF7 breast 73.1% | HCT-116 colon 57.2% | HCC-2998 colon 79.6% | KM12 colon 83.5%

COCCNC(C(=O)c1ccccc1)c1ccccc1 (stereo unspecified)
inactive: T-47D breast 92.1% | BT-549 breast 97.6% | MDA-MB-435 melanoma 103% | SW-620 colon 101% | MCF7 breast 95.3% | HCT-116 colon 99.9% | HCC-2998 colon 107% | KM12 colon 104%

NS(=O)(=O)c1ccc(Nc2nc(O)c(/C=C3\C=Nc4ccccc43)s2)cc1
inactive: T-47D breast 99.3% | BT-549 breast 108% | MDA-MB-435 melanoma 107% | SW-620 colon 99.6% | MCF7 breast 94.2% | HCT-116 colon 92.7% | HCC-2998 colon 116% | KM12 colon 95.6%

CC(Cc1cccc(C(F)(F)F)c1)NCCOC(=O)c1ccccc1 (stereo unspecified)
inactive: T-47D breast 105% | BT-549 breast 109% | MDA-MB-435 melanoma 102% | SW-620 colon 103% | MCF7 breast 106% | HCT-116 colon 100% | HCC-2998 colon 109% | KM12 colon 114%
